In PubChem BioAssay (EPA / NIEHS):
Results filed as inconclusive are left out. Calls of active or inactive are those of the source. The calls were made as follows: active = hit-call score of the fitted dose curve at least 0.9, where 1 is the maximum; inconclusive = response in the unintended direction; inactive = score below 0.9.

molecular target: Cellular tumor antigen p53 (Homo sapiens) (UniProt P04637); test: TOX21_p53_BLA_p2_ratio: Tox21 HCT-116 p53 Agonism Beta-lactamase Assay, Ratio, Phase 2 (AID 2283592)
Summary of the method: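 Ratio endpoint: beta-lactamase cleavage of CCF4-AM, blue (460 nm) over green (530 nm). HCT116 reporter line; 16 h treatment, 37C; substrate 2 h RT.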

Chain of Cellular tumor antigen p53 (Homo sapiens) (P04637 whole entry, looked up): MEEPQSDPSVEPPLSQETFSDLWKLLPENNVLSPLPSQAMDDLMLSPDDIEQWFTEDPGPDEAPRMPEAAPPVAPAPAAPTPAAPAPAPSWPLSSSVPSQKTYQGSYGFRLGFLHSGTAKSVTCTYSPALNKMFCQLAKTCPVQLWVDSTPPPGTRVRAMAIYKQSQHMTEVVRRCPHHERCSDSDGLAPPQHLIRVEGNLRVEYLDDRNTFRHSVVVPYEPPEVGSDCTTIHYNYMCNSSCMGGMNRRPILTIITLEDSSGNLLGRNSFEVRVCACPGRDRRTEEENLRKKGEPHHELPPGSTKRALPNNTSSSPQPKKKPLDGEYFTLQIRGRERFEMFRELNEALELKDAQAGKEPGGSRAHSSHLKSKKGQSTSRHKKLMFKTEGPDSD

| Structure (SMILES) | outcome |
| --- | --- |
| C[Si](NC1CCCCC1)(NC1CCCCC1)NC1CCCCC1 | inactive |
| CC(C[N+](C)(C)C)OC(N)=O (stereo not drawn) | inactive |
| CC(C)NNC(=O)c1ccncc1 | inactive |
| CC(O)C(CO)C(C)O (stereo not drawn) | inactive |
| Cc1ccc2c(n1)Oc1ccc(C(C)C(=O)OCC(=O)N(C)C)cc1C2 (stereo not drawn) | inactive |
| C=C[C@]1(C)C[C@@H](OC(=O)CSC(C)(C)CNC(=O)[C@H](N)C(C)C)[C@]2(C)[C@H](C)CC[C@]3(CCC(=O)[C@H]32)[C@@H](C)[C@@H]1O | inactive |
| O=C(O)CCCCCCCCCCCBr | inactive |
| OCCCNc1ccccc1 | inactive |
| CNCCCCOc1ccccc1Cc1ccccc1 | inactive |
| OC(CCN1CCCC1)(c1ccccc1)C1CCCCC1 (stereo not drawn) | inactive |
| CN(C/C=C/C#CC(C)(C)C)Cc1cccc2ccccc12 | inactive |
| O=C[C@H](O)[C@@H](O)[C@@H](O)[C@H](O)CO | inactive |
| CC/C=C\C/C=C\C/C=C\C/C=C\C/C=C\CCCC(=O)O | inactive |
| Nc1ccc(N=Nc2ccccc2)c(N)c1 | inactive |
| COC(=O)c1ccc(C(=O)O)cc1 | inactive |
| COc1cc2[nH]c(C)c(CCN3CCN(c4ccccc4)CC3)c2cc1OC | inactive |
| COc1cc2c(cc1OC)-c1cc3ccc(OC)c(OC)c3c[n+]1CC2 | inactive |
| C1=CC2C3C=CC(C3)C2C1 (stereo not drawn) (tested in a mixture with another compound) | inactive |
| OC(CN1CCC(Cc2ccc(F)cc2)CC1)c1ccc(Cl)cc1 (stereo not drawn) | inactive |
| O=C(O)CCCCCC(=O)O | inactive |

| Structure (SMILES) | outcome |
| --- | --- |
| C[S+](C)CCC(N)C(=O)O (stereo not drawn) | inactive |
| COc1cc(C)nc(-n2nc(C)cc2OC)n1 | inactive |
| CN(C(=O)CCCOc1ccc2[nH]c(=O)ccc2c1)C1CCCCC1 | inactive |
| CCN(CC)c1ccc2c(-c3ccc(S(=O)(=O)O)cc3S(=O)(=O)[O-])c3ccc(=[N+](CC)CC)cc-3oc2c1 | inactive |
| Cc1cc(C(C)(C)C)c(O)c(C)c1Cn1c(=O)n(Cc2c(C)cc(C(C)(C)C)c(O)c2C)c(=O)n(Cc2c(C)cc(C(C)(C)C)c(O)c2C)c1=O | inactive |
| Cc1nnc(C(C)C)n1C1C[C@H]2CC[C@@H](C1)N2CC[C@@H](NC(=O)C1CCC(F)(F)CC1)c1ccccc1 (stereo partly drawn) | inactive |
| Cc1nc2ccccn2c(=O)c1CCN1CCC(C(=O)c2ccc(F)cc2)CC1 | inactive |
| CO[C@H]1/C=C/O[C@@]2(C)Oc3c(C)c(O)c4c(O)c(c5c(c4c3C2=O)=NC2(CCN(CC(C)C)CC2)N=5)NC(=O)/C(C)=C\C=C\[C@H](C)[C@H](O)[C@@H](C)[C@@H](O)[C@@H](C)[C@H](OC(C)=O)[C@@H]1C | inactive |
| CCCCCCCCS(=O)(=O)Cl | inactive |
| CNC(=O)CN(CCN(CCN(CC(=O)[O-])CC(=O)NC)CC(=O)[O-])CC(=O)[O-].O.[Gd+3] | inactive |
| C[N+]1(C)CCC(=C(c2ccccc2)c2ccccc2)CC1 | inactive |
| CN[C@@H]1[C@H](O)[C@H](NC)[C@H]2O[C@@]3(O)C(=O)C[C@@H](C)O[C@H]3O[C@@H]2[C@H]1O | inactive |
| CC(C)(C(=O)O)c1ccc(C(O)CCCN2CCC(C(O)(c3ccccc3)c3ccccc3)CC2)cc1 (stereo not drawn) | inactive |
| Cc1cccc(C)c1NC(=O)c1ccccc1C(=O)O | inactive |
| CCCCCCCCCCCCI | inactive |
| CCCCN(CCCC)CC(O)c1cc(Cl)cc2c1-c1ccc(Cl)cc1/C2=C/c1ccc(Cl)cc1 (stereo not drawn) | inactive |
| CC(C)(C)c1ccc(C(=O)CCCN2CCC(OC(c3ccccc3)c3ccccc3)CC2)cc1 | inactive |
| CCCCCCCCCI | inactive |
| C[CH2][Ge]([Cl])([CH2]C)[CH2]C | inactive |

system: not listed separately; test: TOX21_p53_BLA_p3_viability: Viability Assessment in the Tox21 HCT-116 p53 Agonism Beta-lactamase Assay, Phase 3 (AID 2283593);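 also: cells exposed to compound for 16 h before reading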
Summary of the method: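 Cellular ATP was quantified by CellTiter-Glo luminescence, read after 30 min at room temperature. Beforehand, HCT116 cells (4000/well) received compound 5 h post-seeding, 217-fold diluted from DMSO, then incubated 16 h at 37C.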

| Structure (SMILES) | outcome | AC50 |
| --- | --- | --- |
| C[Si](NC1CCCCC1)(NC1CCCCC1)NC1CCCCC1 | inactive | – |
| CC(C[N+](C)(C)C)OC(N)=O (stereo not drawn) | inactive | – |
| CC(C)NNC(=O)c1ccncc1 | inactive | – |
| CC(O)C(CO)C(C)O (stereo not drawn) | inactive | – |
| Cc1ccc2c(n1)Oc1ccc(C(C)C(=O)OCC(=O)N(C)C)cc1C2 (stereo not drawn) | inactive | – |
| C=C[C@]1(C)C[C@@H](OC(=O)CSC(C)(C)CNC(=O)[C@H](N)C(C)C)[C@]2(C)[C@H](C)CC[C@]3(CCC(=O)[C@H]32)[C@@H](C)[C@@H]1O | inactive | – |
| O=C(O)CCCCCCCCCCCBr | inactive | – |
| OCCCNc1ccccc1 | inactive | – |
| CNCCCCOc1ccccc1Cc1ccccc1 | inactive | – |
| OC(CCN1CCCC1)(c1ccccc1)C1CCCCC1 (stereo not drawn) | inactive | – |
| CN(C/C=C/C#CC(C)(C)C)Cc1cccc2ccccc12 | inactive | – |
| O=C[C@H](O)[C@@H](O)[C@@H](O)[C@H](O)CO | inactive | – |
| CC/C=C\C/C=C\C/C=C\C/C=C\C/C=C\CCCC(=O)O | inactive | – |
| Nc1ccc(N=Nc2ccccc2)c(N)c1 | inactive | – |
| COC(=O)c1ccc(C(=O)O)cc1 | inactive | – |
| COc1cc2[nH]c(C)c(CCN3CCN(c4ccccc4)CC3)c2cc1OC | inactive | – |
| COc1cc2c(cc1OC)-c1cc3ccc(OC)c(OC)c3c[n+]1CC2 | inactive | – |
| C1=CC2C3C=CC(C3)C2C1 (stereo not drawn) (tested in a mixture with another compound) | inactive | – |
| OC(CN1CCC(Cc2ccc(F)cc2)CC1)c1ccc(Cl)cc1 (stereo not drawn) | inactive | – |
| O=C(O)CCCCCC(=O)O | inactive | – |

| Structure (SMILES) | outcome | AC50 |
| --- | --- | --- |
| C[S+](C)CCC(N)C(=O)O (stereo not drawn) | inactive | – |
| COc1cc(C)nc(-n2nc(C)cc2OC)n1 | inactive | – |
| CN(C(=O)CCCOc1ccc2[nH]c(=O)ccc2c1)C1CCCCC1 | inactive | – |
| CCN(CC)c1ccc2c(-c3ccc(S(=O)(=O)O)cc3S(=O)(=O)[O-])c3ccc(=[N+](CC)CC)cc-3oc2c1 | inactive | – |
| Cc1cc(C(C)(C)C)c(O)c(C)c1Cn1c(=O)n(Cc2c(C)cc(C(C)(C)C)c(O)c2C)c(=O)n(Cc2c(C)cc(C(C)(C)C)c(O)c2C)c1=O | inactive | – |
| Cc1nnc(C(C)C)n1C1C[C@H]2CC[C@@H](C1)N2CC[C@@H](NC(=O)C1CCC(F)(F)CC1)c1ccccc1 (stereo partly drawn) | inactive | – |
| Cc1nc2ccccn2c(=O)c1CCN1CCC(C(=O)c2ccc(F)cc2)CC1 | inactive | – |
| CO[C@H]1/C=C/O[C@@]2(C)Oc3c(C)c(O)c4c(O)c(c5c(c4c3C2=O)=NC2(CCN(CC(C)C)CC2)N=5)NC(=O)/C(C)=C\C=C\[C@H](C)[C@H](O)[C@@H](C)[C@@H](O)[C@@H](C)[C@H](OC(C)=O)[C@@H]1C | inactive | – |
| CCCCCCCCS(=O)(=O)Cl | inactive | – |
| CNC(=O)CN(CCN(CCN(CC(=O)[O-])CC(=O)NC)CC(=O)[O-])CC(=O)[O-].O.[Gd+3] | inactive | – |
| C[N+]1(C)CCC(=C(c2ccccc2)c2ccccc2)CC1 | inactive | – |
| CN[C@@H]1[C@H](O)[C@H](NC)[C@H]2O[C@@]3(O)C(=O)C[C@@H](C)O[C@H]3O[C@@H]2[C@H]1O | inactive | – |
| CC(C)(C(=O)O)c1ccc(C(O)CCCN2CCC(C(O)(c3ccccc3)c3ccccc3)CC2)cc1 (stereo not drawn) | inactive | – |
| Cc1cccc(C)c1NC(=O)c1ccccc1C(=O)O | inactive | – |
| CCCCCCCCCCCCI | inactive | – |
| CCCCN(CCCC)CC(O)c1cc(Cl)cc2c1-c1ccc(Cl)cc1/C2=C/c1ccc(Cl)cc1 (stereo not drawn) | inactive | – |
| CC(C)(C)c1ccc(C(=O)CCCN2CCC(OC(c3ccccc3)c3ccccc3)CC2)cc1 | – | 31.1 µM (active) |
| CCCCCCCCCI | inactive | – |
| C[CH2][Ge]([Cl])([CH2]C)[CH2]C | inactive | – |
